# Screens deposited in PubChem BioAssay by National Center for Advancing Translational Sciences (NCATS).
# Vaccinia Venus = inhibitors of vaccinia virus (Venus reporter). 330,000 compounds, 0.46% hits. Vaccinia virus Venus reporter expression, fluorescence. Potency, µM (doses to about 36.5 µM), inactives show at the highest dose activity change, negative = inhibition, actives largely listed as inhibitors. AID 720580; calls by dose curve; tested in A549 cells; further: nearly all actives have a fitted effect of over 30% in size
# LASV entry inh = Lassa virus entry inhibition | AID 540256 | Potency, µM (doses to about 37.9 µM), inactives show top-dose activity change, negative = inhibition, most hits filed as inhibitors | 300,000 compounds, 1.2% hits | Lassa virus pseudotype entry inhibition, cell reporter; calls by dose curve; tested in HEK293 cells; further: nearly all actives have a fitted effect of over 50% in size
# Sm TGR block = inhibitors of Schistosoma mansoni thioredoxin glutathione reductase. AID 485364. Potency, µM (titrated, usually from 114 µM), inactives show at the top dose activity change, negative = inhibition, usual class: inhibitors. Q962Y6. purified TGR, DTNB reduction, TNB absorbance 405 nm. 360,000 compounds, 3% hits; active means well fitted inhibition curve with a large enough effect; inconclusive means small, poorly fitted or top-dose-only effect; inactive means no such curve, though single readings can be large or run the other way; further: nearly all actives have a fitted effect of over 60% in size
#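 First, TGR (20 nM dispensed) and NADPH were mixed with compound. Second, a 15 min room-temperature incubation followed. Third, further NADPH and then DTNB were added to start the reaction. Finally, TNB absorbance was monitored kinetically.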
# FMDV antiviral = antivirals against foot and mouth disease virus; FMDV antiviral cell-based qHTS; Potency, µM (highest dose often 57.9 µM), for the others: at the highest dose activity change, negative = inhibition, usual class: inhibitors; 410,000 compounds, 1.2% hits; AID 1159524; calls by dose curve; tested in HEK293T cells; further: read-out not given here; nearly all actives have a fitted effect of over 45% in size
# Marburg entry inh = inhibitors of Marburg virus binding or cell entry; 300,000 compounds, 1.8% hits; Potency, µM (titrated, usually from 37.8 µM), without a hit: at the highest dose activity change, negative = inhibition, usual class: inhibitors; Marburg virus pseudotyped entry inhibition, cell reporter; calls by dose curve; tested in HEK293 cells
# VACV mCherry inh = inhibitors of vaccinia virus infection (mCherry reporter signal). Vaccinia virus mCherry reporter infection, fluorescence. Potency, µM (titrated, usually from 36.5 µM), without a hit: at the top dose activity change, negative = inhibition, actives largely listed as inhibitors. 310,000 compounds, 0.63% hits; calls by dose curve; tested in A549 cells; further: nearly all actives have a fitted effect of over 35% in size
# The depositor's hits bear a star; i = inactive; ? = inconclusive; . = not tested or not shown; ! = a repeat was not active; [ ] = dose if it differs, or a comment. The list is not random: actives were taken first. Their share in the collection is about 5.4%. On the % scale 0 is the no-effect control and ±100 the full control effect; potency means the concentration at half of the fitted maximal effect.
SMILES,Vaccinia Venus,LASV entry inh,Sm TGR block,FMDV antiviral,Marburg entry inh,VACV mCherry inh
CCOc1cc(C2C(C(=O)OC)=C(C)N=C3SC(C)C(=O)N32)ccc1OC(C)=O (configuration not stated),-17%,-5%,0%,-5%,-10%,i
CCn1c(=N)n(CC(O)c2ccccc2)c2ccccc21 (configuration not stated),-16%,2%,-3%,-11%,?,-7%
COc1ccc(-c2cc(C(=O)Nc3c(Cl)cccc3Cl)no2)cc1OC,-14%,4%[46.1 µM],12%,-1%,7%[46.1 µM],-8%
O=C1NN(c2ccccc2)C(=O)/C1=C/c1coc2ccccc2c1=O,-5%,?,-17%,?,?,-11%
COc1ccc(C)cc1S(=O)(=O)N(CC(=O)NCc1ccc(Cl)cc1)Cc1ccccc1,?,-25%[14.3 µM],2%,?,23µM*,-18%
COc1ccc(S(=O)(=O)N2CCCN(CC(=O)C(C)(C)C)CC2)cc1,-13%,0%,10µM*,-3%,8%[46.1 µM],-18%
COc1ccc(-n2c(=S)[nH]c3cc(C(=O)Nc4ccccc4OC)ccc3c2=O)c(OC)c1,-14%,6.3µM*,-6%,?,-28%[46.1 µM],i
COc1cccc(C(=O)NCC2Cc3c(F)ccc(-c4ncccn4)c3O2)c1OC (configuration not stated),?,.,.,-10%,.,-9%
COC(=O)c1ccc(CN2CCC3(CCC(CNC(=O)c4ccco4)O3)CC2)cc1 (configuration not stated),-19%,.,.,3%,.,-2%
Cc1cc(N(CCCl)CCCl)ccc1C=NNC(=O)c1cccnc1,-29%,?,.,-5%,?,-2%
COc1ccc(C2c3c(ncn(CCN4CCOCC4)c3=N)Oc3ccc4ccccc4c32)cc1OC (configuration not stated),-15%,?,-23%,?,10µM*,i
COc1ccc(-c2cc(C)no2)cc1S(=O)(=O)NCc1ccco1,-15%,15%[46.1 µM],32µM*,69%,.,-21%
N#Cc1nc(Cc2ccccc2)oc1N1CCN(c2ccccc2)CC1,-14%,?,13%,.,?,i
Cc1ccc(S(=O)(=O)Nn2c(O)c(C=C3N=c4ccccc4=N3)sc2=S)cc1,.,.,13µM*,-9%,.,.
COC(=O)C1C/C(=N/NS(=O)(=O)c2ccc(C)cc2)CS1 (configuration not stated),-8%,3%[46.1 µM],13µM*,15%,-1%[46.1 µM],-2%
COc1ccc(CCNC(=O)c2cc3sccc3n2Cc2ccc(Cl)cc2)cc1OC,-22%,-26%[46.1 µM],-3%,-19%,?,-14%
CCOC(=O)CN1C(=O)[C@@]2(C[C@@H](C)C[C@@H](C)O2)c2ccccc21,.,.,.,.,-18%[14.2 µM],.
COc1cc(/C=N/Nc2nc(Nc3ccc(C)cc3)nc(-n3nc(C)cc3C)n2)cc(OC)c1OC,.,?,0%,-7%,?,.
Cc1ccc(OC(=O)C2c3ccccc3Oc3ccccc32)cc1C,.,18µM*,2%,-25%,?,.
Cc1ccc(-n2ncc3c(NC4CCCC4)ncnc32)cc1,-9%,?,0%,-82%,.,-10%
COc1ccc(CCNc2nc3cc(OC)c(OC)cc3c3nc(-c4cccnc4)nn23)cc1OC,-7%,.,0%,-18%,-4%[46.1 µM],-20%
COC(=O)c1cc(=O)n(Cc2ccc3c(c2)OCO3)c(=Nc2ccccc2)s1,-6%,.,-5%,35µM*,0%,-13%
CN(Cc1ccco1)S(=O)(=O)c1nnc(NC(=O)c2ccccc2Cl)s1,0%,23%[46.1 µM],11µM*!,33%,.,1%
COC(=O)C1=C(C)N(CC2CC2)C(=O)NC1c1ccccc1 (configuration not stated),.,.,.,.,-5%[14.2 µM],.
COc1ccccc1N1CCN(c2ncnc3c2nnn3C)CC1,-6%,?,-3%,-10%,.,-5%
SMILES,Vaccinia Venus,LASV entry inh,Sm TGR block,FMDV antiviral,Marburg entry inh,VACV mCherry inh
COc1cc2c(cc1OC)C1O[C@](CCCCN3C(=O)c4ccccc4C3=O)(C2)Oc2c1c(=O)oc1ccc(F)cc21,.,.,2.5µM*,.,2%[14.2 µM],.
O=C(CSc1ncnc2c1nnn2Cc1ccccc1F)N1CCN(c2ccccc2)CC1,2%,?,-8%,35µM*,-8%,.
CC1(c2nnc(-c3ccccc3)o2)CC(c2cccc(Cl)c2)=NO1 (configuration not stated),-15%,.,1%,0%,.,i
Cc1nn2c(COc3ccc(NC(=O)C(C)C)cc3)nnc2c2ccccc12,-18%,?,2%,2%,-1%,-4%
Cn1c(=O)c2[nH]c(CCCCCCCc3nc4ccccc4[nH]3)nc2n(C)c1=O,-22%,-38%,.,16µM*,?,?
Cc1cc(C)cc(NC(=O)Nc2cc(S(=O)(=O)N(C)C)ccc2C)c1,-6%[7.34 µM],13µM*,1%,-23%,?,i[7.34 µM]
COc1ccc([C@]23Cc4ccccc4C(O2)C2=C(CC4(CCCCC4)OC2=O)O3)cc1,.,.,-18%[22.9 µM],.,.,.
Cc1ccccc1OCCOCCN1CCCCCC1,-12%,9%[46.1 µM],-6%,-17%,10µM*,-1%
COc1ccc(C/C(C)=N/NS(=O)(=O)c2ccc(Br)cc2)cc1,.,.,22µM*,21%,.,.
O=C(NC(c1ccccc1)c1ccc2ccccc2n1)C1CCN(CCOc2ccc(Cl)cc2)CC1 (configuration not stated),10µM*,.,.,32µM*,.,?
O=C1c2cccc3cccc(c23)C(=O)C1(O)O,-6%,-24%,.,22µM*,?,-17%
O=C(N/N=C\c1ccc([N+](=O)[O-])o1)c1cncc(Br)c1,?,?,35µM*,?,?,?
COc1ccc(O[C@H]2C=C[C@@H](c3ccccc3)O[C@H]2COC(=O)CCC(C)=NO[C@@H]2O[C@H](COC(C)=O)[C@@H](OC(C)=O)[C@H](OC(C)=O)[C@@H]2OC(C)=O)cc1,.,.,.,.,-23%[14.2 µM],.
Cc1ccc2nc(Cl)c(/C=C/C(=O)c3ccco3)cc2c1,-10%,?,?,?,4%,i
